Tests used:
Assay in all cases: log2 ratio of Biotin-Ahx-Ub-VS probe labelling (fragment/DMSO); higher = less target engagement (more negative = stronger competition), active = hit call of the paper (q ≤ 0.05, log2 ratio ≤ -1)
Details in all cases: compound concentration: 200 uM; treatment time: 3 h
[1] = molecular target: T1, USP19 (UniProt O94966)
T1 sequence (whole entry): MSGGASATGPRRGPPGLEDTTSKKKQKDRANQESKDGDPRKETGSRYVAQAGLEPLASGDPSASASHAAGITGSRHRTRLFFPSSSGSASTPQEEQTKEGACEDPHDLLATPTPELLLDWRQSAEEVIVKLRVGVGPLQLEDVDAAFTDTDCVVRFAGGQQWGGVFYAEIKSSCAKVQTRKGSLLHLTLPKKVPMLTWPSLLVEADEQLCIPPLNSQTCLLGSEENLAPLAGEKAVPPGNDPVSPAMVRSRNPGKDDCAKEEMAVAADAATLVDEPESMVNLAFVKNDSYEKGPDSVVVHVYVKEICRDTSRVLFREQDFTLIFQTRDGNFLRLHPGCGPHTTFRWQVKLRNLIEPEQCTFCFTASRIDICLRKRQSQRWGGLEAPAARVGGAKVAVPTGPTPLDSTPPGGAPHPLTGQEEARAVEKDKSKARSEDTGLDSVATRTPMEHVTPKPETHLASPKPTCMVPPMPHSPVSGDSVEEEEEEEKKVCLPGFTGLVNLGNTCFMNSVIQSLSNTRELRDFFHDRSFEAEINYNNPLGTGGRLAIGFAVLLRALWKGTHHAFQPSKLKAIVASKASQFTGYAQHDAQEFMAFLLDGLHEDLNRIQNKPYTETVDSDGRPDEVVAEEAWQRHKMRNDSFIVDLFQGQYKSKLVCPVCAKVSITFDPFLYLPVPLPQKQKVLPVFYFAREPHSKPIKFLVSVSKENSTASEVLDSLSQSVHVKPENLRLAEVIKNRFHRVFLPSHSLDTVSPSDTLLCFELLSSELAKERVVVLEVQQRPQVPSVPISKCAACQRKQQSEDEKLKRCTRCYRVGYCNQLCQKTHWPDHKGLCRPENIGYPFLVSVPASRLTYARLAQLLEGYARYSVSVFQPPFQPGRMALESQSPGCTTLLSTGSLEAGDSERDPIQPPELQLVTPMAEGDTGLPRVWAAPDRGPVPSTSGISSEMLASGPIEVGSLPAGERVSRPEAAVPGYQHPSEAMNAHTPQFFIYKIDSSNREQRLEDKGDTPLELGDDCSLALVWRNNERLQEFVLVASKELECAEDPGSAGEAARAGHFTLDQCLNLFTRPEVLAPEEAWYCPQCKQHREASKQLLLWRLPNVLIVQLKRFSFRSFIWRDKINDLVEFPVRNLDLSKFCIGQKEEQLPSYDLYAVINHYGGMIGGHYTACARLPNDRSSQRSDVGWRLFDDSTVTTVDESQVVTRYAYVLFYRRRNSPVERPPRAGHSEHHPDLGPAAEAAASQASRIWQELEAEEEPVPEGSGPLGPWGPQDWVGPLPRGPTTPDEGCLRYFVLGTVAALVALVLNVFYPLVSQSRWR
Outline: (§1)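 HEK293T lysate in Tris/CHAPS/IGEPAL buffer with protease inhibitors (495 µg per sample) was given fragment at 200 µM or vehicle for 3 h, in triplicate. It then received Biotin-Ahx-Ub-VS at 0.5 µM final for 1 h. Labelled DUBs were NeutrAvidin-enriched, digested with LysC and trypsin, and run by diaPASEF LC-MS/MS. Values are average log2 fragment/vehicle ratios by unpaired t-test on global-median-normalised Spectronaut quantities of proteins with ≥2 unique peptides.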

[2] = molecular target: USP24 (UniProt Q9UPU5)
Outline: as §1

[3] = molecular target: T2, USP25 (UniProt Q9UHP3)
T2 sequence (whole entry): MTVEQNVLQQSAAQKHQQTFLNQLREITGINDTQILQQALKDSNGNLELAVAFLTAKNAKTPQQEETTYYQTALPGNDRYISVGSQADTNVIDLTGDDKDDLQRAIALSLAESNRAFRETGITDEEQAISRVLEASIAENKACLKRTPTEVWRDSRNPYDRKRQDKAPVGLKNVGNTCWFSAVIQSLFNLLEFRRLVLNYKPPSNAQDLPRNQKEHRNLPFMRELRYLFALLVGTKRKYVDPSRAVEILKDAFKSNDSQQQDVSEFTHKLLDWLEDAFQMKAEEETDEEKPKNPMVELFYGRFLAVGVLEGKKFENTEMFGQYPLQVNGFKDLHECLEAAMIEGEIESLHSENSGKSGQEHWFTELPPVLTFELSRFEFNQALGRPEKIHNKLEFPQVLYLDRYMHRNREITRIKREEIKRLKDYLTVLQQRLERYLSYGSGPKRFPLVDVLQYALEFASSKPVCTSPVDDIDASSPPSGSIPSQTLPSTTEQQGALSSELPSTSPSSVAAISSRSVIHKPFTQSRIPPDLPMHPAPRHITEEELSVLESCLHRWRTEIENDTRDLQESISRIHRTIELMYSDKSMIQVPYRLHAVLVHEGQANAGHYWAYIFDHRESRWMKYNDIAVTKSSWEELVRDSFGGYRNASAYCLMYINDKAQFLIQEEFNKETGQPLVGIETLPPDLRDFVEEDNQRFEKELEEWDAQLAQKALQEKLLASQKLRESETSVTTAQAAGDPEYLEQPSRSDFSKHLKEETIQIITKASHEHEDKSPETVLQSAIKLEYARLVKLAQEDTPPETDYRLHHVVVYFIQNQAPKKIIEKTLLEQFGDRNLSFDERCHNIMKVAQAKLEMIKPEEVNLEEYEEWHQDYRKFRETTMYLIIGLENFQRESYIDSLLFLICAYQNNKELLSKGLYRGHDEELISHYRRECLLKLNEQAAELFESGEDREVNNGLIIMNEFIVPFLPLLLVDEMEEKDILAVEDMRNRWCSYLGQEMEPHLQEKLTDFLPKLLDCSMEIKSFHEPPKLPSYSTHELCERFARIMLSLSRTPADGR
Outline: as §1

[4] = molecular target: T3, USP28 (UniProt Q96RU2)
T3 sequence (whole entry): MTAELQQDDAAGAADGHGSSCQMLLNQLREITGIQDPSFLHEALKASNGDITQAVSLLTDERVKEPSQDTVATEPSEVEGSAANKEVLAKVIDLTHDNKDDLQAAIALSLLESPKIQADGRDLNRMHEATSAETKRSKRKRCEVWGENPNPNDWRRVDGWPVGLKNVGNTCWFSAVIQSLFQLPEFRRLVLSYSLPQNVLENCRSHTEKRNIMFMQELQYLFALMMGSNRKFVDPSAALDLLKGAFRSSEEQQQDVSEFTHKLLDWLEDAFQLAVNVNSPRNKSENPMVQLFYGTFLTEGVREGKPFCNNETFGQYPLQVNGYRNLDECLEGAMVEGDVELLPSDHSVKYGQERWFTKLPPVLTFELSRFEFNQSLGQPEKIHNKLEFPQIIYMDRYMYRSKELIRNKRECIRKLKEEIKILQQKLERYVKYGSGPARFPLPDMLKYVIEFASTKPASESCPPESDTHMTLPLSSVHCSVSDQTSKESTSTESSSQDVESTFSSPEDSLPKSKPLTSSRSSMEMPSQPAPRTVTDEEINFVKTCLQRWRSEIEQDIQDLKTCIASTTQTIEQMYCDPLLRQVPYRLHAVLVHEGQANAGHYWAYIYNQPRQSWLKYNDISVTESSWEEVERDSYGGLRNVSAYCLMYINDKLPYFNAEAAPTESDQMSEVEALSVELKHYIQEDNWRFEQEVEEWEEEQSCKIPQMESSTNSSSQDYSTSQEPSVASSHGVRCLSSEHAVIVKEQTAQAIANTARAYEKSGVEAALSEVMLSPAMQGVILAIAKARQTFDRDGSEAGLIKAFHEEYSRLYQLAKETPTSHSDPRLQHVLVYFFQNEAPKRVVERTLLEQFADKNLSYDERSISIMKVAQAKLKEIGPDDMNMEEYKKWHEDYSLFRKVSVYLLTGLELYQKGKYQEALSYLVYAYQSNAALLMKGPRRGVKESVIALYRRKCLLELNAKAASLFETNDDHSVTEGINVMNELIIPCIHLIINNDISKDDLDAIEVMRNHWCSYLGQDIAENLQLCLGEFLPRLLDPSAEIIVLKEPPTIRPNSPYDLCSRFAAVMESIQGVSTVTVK
Outline: as §1

Measured: log2 ratio of Biotin-Ahx-Ub-VS probe labelling

USP24, sequence (Q9UPU5 whole entry): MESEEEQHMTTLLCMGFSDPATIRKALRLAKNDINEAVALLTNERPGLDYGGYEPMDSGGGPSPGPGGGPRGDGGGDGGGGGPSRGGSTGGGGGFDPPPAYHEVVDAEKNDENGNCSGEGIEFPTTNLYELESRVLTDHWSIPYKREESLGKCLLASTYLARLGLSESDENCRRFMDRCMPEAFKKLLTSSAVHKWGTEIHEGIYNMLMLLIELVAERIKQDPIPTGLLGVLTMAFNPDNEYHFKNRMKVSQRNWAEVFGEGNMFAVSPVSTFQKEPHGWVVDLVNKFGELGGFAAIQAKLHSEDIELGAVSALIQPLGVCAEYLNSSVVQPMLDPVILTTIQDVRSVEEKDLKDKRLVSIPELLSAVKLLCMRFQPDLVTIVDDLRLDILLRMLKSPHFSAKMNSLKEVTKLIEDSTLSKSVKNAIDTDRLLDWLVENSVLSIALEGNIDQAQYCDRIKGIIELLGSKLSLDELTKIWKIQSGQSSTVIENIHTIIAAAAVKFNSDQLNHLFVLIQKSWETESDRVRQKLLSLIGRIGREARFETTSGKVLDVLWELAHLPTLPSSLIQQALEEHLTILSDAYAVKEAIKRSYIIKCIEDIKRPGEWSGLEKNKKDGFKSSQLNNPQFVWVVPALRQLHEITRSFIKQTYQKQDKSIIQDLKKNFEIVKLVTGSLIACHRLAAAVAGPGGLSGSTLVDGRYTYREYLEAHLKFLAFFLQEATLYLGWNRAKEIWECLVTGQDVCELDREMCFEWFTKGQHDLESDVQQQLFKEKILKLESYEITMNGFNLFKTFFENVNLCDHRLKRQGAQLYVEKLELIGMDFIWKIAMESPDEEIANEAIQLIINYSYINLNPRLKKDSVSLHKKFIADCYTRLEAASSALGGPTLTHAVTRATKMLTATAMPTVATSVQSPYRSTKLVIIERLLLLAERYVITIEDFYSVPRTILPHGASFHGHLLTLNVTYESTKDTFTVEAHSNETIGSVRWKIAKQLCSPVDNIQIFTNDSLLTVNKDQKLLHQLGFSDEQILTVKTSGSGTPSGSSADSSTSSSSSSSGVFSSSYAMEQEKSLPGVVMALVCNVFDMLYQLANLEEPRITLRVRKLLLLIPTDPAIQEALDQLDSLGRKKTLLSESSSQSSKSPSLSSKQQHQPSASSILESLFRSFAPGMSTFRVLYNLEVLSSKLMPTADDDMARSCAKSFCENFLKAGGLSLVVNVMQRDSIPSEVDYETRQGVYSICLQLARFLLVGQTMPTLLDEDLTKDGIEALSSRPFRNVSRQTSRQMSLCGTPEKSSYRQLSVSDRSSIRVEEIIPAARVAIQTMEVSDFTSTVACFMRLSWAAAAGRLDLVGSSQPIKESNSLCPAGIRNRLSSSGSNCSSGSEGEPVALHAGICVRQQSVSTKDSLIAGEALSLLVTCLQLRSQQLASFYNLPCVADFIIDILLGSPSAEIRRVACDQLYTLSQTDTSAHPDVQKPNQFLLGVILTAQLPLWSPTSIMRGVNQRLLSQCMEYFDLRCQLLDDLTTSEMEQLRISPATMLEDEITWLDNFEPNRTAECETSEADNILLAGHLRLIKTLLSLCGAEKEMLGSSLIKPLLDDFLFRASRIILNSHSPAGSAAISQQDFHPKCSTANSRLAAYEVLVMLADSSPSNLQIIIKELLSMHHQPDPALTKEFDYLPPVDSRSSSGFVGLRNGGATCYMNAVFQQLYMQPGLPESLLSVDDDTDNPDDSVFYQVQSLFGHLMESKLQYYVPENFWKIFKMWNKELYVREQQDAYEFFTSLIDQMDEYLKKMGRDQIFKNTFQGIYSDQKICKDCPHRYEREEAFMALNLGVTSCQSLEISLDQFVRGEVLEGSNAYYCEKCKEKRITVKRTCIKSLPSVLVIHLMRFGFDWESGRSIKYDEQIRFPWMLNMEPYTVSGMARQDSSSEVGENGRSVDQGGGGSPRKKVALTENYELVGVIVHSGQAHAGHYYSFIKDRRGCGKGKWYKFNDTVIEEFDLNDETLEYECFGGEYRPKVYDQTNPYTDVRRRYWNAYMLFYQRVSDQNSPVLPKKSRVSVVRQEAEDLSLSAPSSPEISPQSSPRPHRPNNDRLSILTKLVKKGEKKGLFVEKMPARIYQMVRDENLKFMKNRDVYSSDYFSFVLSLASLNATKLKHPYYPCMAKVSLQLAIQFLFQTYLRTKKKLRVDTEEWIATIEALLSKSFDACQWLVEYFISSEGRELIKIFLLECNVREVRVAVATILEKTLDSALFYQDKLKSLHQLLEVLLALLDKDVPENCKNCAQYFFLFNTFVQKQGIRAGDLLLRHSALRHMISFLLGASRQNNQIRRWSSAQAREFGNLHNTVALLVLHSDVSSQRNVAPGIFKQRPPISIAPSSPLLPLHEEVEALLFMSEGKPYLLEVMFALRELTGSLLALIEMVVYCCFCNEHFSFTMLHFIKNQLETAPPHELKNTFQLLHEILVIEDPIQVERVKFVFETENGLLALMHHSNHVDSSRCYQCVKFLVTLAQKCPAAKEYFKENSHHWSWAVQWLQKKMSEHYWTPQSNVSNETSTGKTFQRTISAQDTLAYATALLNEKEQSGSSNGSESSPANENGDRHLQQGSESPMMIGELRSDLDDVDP

O=C(CCl)N1CCCCCC1c1ncon1 (centres undefined)
inactive: [1] -0.0696 | [2] -0.257 | [3] -0.435 | [4] -0.35
